Measured values taken from PubChem BioAssay AID504834 (National Center for Advancing Translational Sciences (NCATS), 2011).
“And” between values parts separate entries of the source, which are not always exact repeats. Identical values can stand only once. In all, about 320,000 compounds went through this assay and about 22,000 (6.9%) were called active. Not shown: some 27% with an inconclusive outcome. Only a selection was taken, and actives are over-represented in it overall. A number with no mark means an inactive call. Calls follow the shape of the dose curve; as a rule, active = well fitted inhibition curve with a large enough effect; inconclusive = small, poorly fitted or top-dose-only effect, or another doubt; inactive = no such curve, though single readings can be large or run the other way.

Test: Primary qHTS for delayed death inhibitors of the malarial parasite plastid, 96 hour incubation
Conditions: P. falciparum luciferase reporter growth; series mostly up to 28.7 µM; activity change, negative = inhibition: at the top concentration
Procedure, shortened: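 P. falciparum expressing integrated firefly luciferase, in erythrocytes at 2% hematocrit, 0.05% parasitemia, incubated with compounds 96 h at 37 C, 5% CO2. Growth inhibition read as loss of luminescence; two-generation exposure targets delayed-death apicoplast inhibitors.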
% is scaled to controls: 0 for no effect and ±100 for the full control effect; potency is read from the fitted curve at half-maximal effect.

| SMILES | activity change, negative = inhibition | Potency |
| --- | --- | --- |
| O=C(Oc1ccc([N+](=O)[O-])cc1)c1ccc(Cl)c(S(=O)(=O)N2CCCCC2)c1 | -10.5% | – |
| Cc1ccc2c(CN3CCN(S(=O)(=O)c4ccccc4C(F)(F)F)CC3)cc(=O)oc2c1 | – | 9.28 µM (active) |
| Cc1ccc(NS(=O)(=O)c2ccc3c(c2)CC(=O)N3)cc1Cl | 14% | – |
| Cc1ccc(NC(=O)CCCNC(=O)c2ccc(Cl)cc2)cc1S(=O)(=O)N1CCOCC1 | -23.3% | – |
| CN(C(=O)COC(=O)c1ccc(Br)o1)c1c(N)n(Cc2ccccc2)c(=O)[nH]c1=O | 5.36% | – |
| COC(=O)c1ccc(-n2cnc3ccccc32)nc1 | 0% | – |
| COc1cccc(C2Nc3cccc4cccc(c34)N2)c1 | – | 7.38 µM (active) |
| COc1ccc(CCNC(=O)c2cnc(Cl)c(Cl)c2)cc1 | 4.95% | – |
| COc1cc(N2C(=O)CC3(CCCC3)CC2=O)cc(OC)c1OC | 11.1% | – |
| CSc1ccc(S(=O)(=O)NCC(=O)OCC(=O)NC2(C#N)CCCCC2)cc1[N+](=O)[O-] | 26.1% | – |
| Cc1cc(C)c2c(=O)[nH]c(SCC(=O)Nc3ccc(Br)cc3)nc2n1 | -7.23% | – |
| O=C(NCc1cccnc1)Nc1cccc(NC(=O)NCc2cccnc2)c1F | 12.5% | – |
| Cn1c(=O)[nH]c(=O)c2c1nc(CN(Cc1ccccc1)Cc1ccccc1)n2CCN1CCOCC1 | 17.7% | – |
| CCCCn1c(N)c(N(CC(C)C)C(=O)c2cnc(C)cn2)c(=O)[nH]c1=O | 23.4% | – |
| CC(CCN1CCN=C1N(C)C)c1ccccc1 (configuration not stated) | 0% | – |
| CCOC(=O)c1sc(NC(=O)C2CSC3(C)CCC(=O)N23)nc1C (configuration not stated) | -33.8% | – |
| CCOc1ccc(NC(=O)CN(C)C(=O)CCSc2ccc(F)cc2)cc1OCC | -18.2% | – |
| O=C(CNC(=O)c1ccc2ccccc2c1)Nc1ncccc1O | 127% | – |
| CN(C)C(=O)N=NC(=O)N(C)C | 10.3% | – |
| CCOCCCNC(=O)C(NC(=O)CNC(=O)c1ccccc1)c1ccc(C)cc1 (configuration not stated) | – | 9.28 µM (active) |
| COc1ccc(N2CCN(C(=O)C3CCN(C(=O)c4ccccc4Cl)CC3)CC2)cc1 | 26% | – |
| CCOc1ccc(/C=N\NC(=O)c2c(C)nc3cc(C)ccn23)cc1 | 10.6% | – |
| O=C(CNC(=O)Cc1ccccc1)N=Nc1c(O)[nH]c2ccc(Br)cc12 | 0.113% | – |
| CC1CN(c2nc(-c3ccccc3)nnc2-c2ccccc2)CC(C)O1 (configuration not stated) | – | 0.828 µM (active) |
| O=C(NCCCc1ccccc1)C1CCC(=O)N(CCc2ccc(Cl)cc2)C1 (configuration not stated) | -0.691% | – |
| Cc1ccc(C(=O)N/C(=C\c2ccc(F)cc2)C(=O)NCCN2CCOCC2)cc1 | – | 6.57 µM (active) |

| SMILES | activity change, negative = inhibition | Potency |
| --- | --- | --- |
| COc1ccc(N2CCN(CCNC(=O)Nc3cc(Cl)ccc3Cl)CC2)cc1 | – | 5.22 µM (active) |
| O=c1c2ccccc2c(-c2ccccc2)nn1Cc1ccccc1 | -15.9% | – |
| CCOc1ccc(NC(=O)CN(C)C(=O)CSc2ccccc2)cc1OCC | 17.1% | – |
| CC(=O)Oc1ccccc1C1=NN(C(C)=O)C(c2ccccc2)C1 (configuration not stated) | -5% | – |
| Cc1ccc(S(=O)(=O)N2CCN(C(=O)c3ccccc3-c3nc4ccccc4s3)CC2)c(C)c1 | -14.7% | – |
| Cc1ccc(N2C(=O)CC(Nc3cccc4ccccc34)C2=O)cc1 (configuration not stated) | 26.3% | – |
| COCCCNC(=O)Cn1c(=O)n(Cc2ccccc2Cl)c(=O)c2cc(OC)c(OC)cc21 | 33.6% | – |
| CN(Cc1ccccc1)C(=O)CCc1ccccc1 | 96.1% | – |
| COc1ccc(CCNC(=O)CCCCn2c(=O)[nH]c3ccccc3c2=O)cc1OC | 81.9% | – |
| Cc1ccc(C2C3=C(Nc4[nH]n(-c5ccccc5)c(=O)c42)c2ccccc2C3=O)cc1 (configuration not stated) | – | 11.7 µM (active) |
| CCOc1ncccc1C(=O)NCCc1ccc(OC)cc1 | -2.75% | – |
| Cc1ccc(F)c(NC(=O)CCOc2ccccc2C)c1 | 38.1% | – |
| Cc1cc(=O)oc2c(C(=O)c3ccccc3)c(OCC(N)=O)ccc12 | 0.359% | – |
| COc1ccccc1C(=O)Nc1ccnn1C1CCN(Cc2cnn(C)c2)CC1 | -28.4% | – |
| Oc1c(Cl)cc(Cl)c(Cl)c1Cc1c(O)c(Cl)cc(Cl)c1Cl | – | 12 µM (active) and 9.28 µM (active) |
| O=C(/C=C/c1ccc(Cl)c([N+](=O)[O-])c1)c1ccc(O)cc1 | – | 9.28 µM (active) |
| Cc1cc(=O)n2nc(N3CCC(C(=O)Nc4c(F)c(F)c(F)c(F)c4F)CC3)sc2n1 | – | 4.15 µM (active) |
| COc1cc2cc(C(=O)N/N=C/c3cccc(OC)c3OC)[nH]c2cc1OC | -29.6% | – |
| CCc1cccc(C)c1NC(=O)COC(=O)CC1CCCC1 | 12.5% | – |
| CCOC(=O)C(=O)C1C(=O)Nc2ccccc21 (configuration not stated) | 19% | – |
| O=C(CC(c1ccccc1)c1ccccc1)NCC(O)c1ccc([N+](=O)[O-])cc1 (configuration not stated) | -27.2% | – |
| COc1c(C)c2c(c(O)c1C/C=C(\C)CCC(=O)O)C(=O)OC2 | – | 1.61 µM (active) |
| CNC[C@H](CC1CCCCC1)NC[C@H](NCCC1CCCC1)[C@H](C)O | – | 11.7 µM (active) |
| O=C1NC(=O)C(CCc2ccccn2)(Cc2cccc(Cl)c2Cl)C(=O)N1c1ccc(Br)cc1 (configuration not stated) | 30.6% | – |
| COc1ccc(-c2cc(C(=O)n3cnc4ccccc43)c3ccccc3n2)cc1 | -15.8% | – |
| CCOc1ccccc1-c1cc(C(=O)N2CCOCC2)c2ccccc2n1 | -10.4% | – |

| SMILES | activity change, negative = inhibition | Potency |
| --- | --- | --- |
| COc1ccc(S(=O)(=O)N2CCN(C(=O)c3cccs3)CC2)cc1OC | 43.7% | – |
| COc1ccccc1C(C)NC(=O)Cc1ccsc1 (configuration not stated) | 2.57% | – |
| CCOC(=O)C1(CCOC)CCN(Cc2cc3ccccc3s2)CC1 | -25.4% | – |
| Cc1[nH]c(C)c(S(=O)(=O)N2CCN(c3cccc(C(F)(F)F)c3)CC2)c1C(=O)N1CCCC1 | -18% | – |
| Cc1ccc(NC(=O)N2CCC(c3nc4c(nnn4Cc4c(F)cccc4Cl)c(=O)[nH]3)CC2)cc1 | – | 9.28 µM (active) |
| O=C(Nc1ccccc1C(=O)NCC1CCCO1)c1ccccc1F (configuration not stated) | -21.2% | – |
| Cc1ccc2nc(S(=O)(=O)O)[nH]c2c1 | 20.9% | – |
| CCCCC(=O)Nc1c2c(nn1-c1ccc([N+](=O)[O-])cc1)CS(=O)(=O)C2 | 14.9% | – |
| Cc1cc(C)c(S(=O)(=O)c2ccc(F)cc2C)c(=O)[nH]1 | -2.87% | – |
| CCn1cc(C(=O)OCC(=O)Nc2cccc(C)c2)c(=O)c2ccc(C)nc21 | 20.8% | – |
| CCOC(=O)CCP(=O)(O)C(O)(c1ccccc1)c1ccccc1 | 6.27% | – |
| O=C(O)c1ccccc1C(=O)Nc1nc(-c2ccccc2)cs1 | 0.357% | – |
| CC(Cc1cccs1)NC(=O)c1cccc(Cl)c1 (configuration not stated) | 43.8% | – |
| COc1ccc(NS(=O)(=O)c2ccc(N3CCN(CCO)CC3)c([N+](=O)[O-])c2)cc1 | -11.6% | – |
| CC(NC(=O)c1cc(=O)[nH]c2ccccc12)c1ccc(F)cc1F (configuration not stated) | -2.79% | – |
| Cc1cccc(NC(=O)c2cccc(C(F)(F)F)c2)c1 | 4.71% | – |
| O=C(O)c1ccc(NS(=O)(=O)c2ccc3c(c2)C(=O)c2cc(S(=O)(=O)Nc4ccc(C(=O)O)cc4)ccc2-3)cc1 | – | 0.329 µM (active) |
| CCOC(=O)CC1COCCN1C(=O)c1cc(COc2ccc(F)c(F)c2)on1 (configuration not stated) | 16.8% | – |
| O=C(NCCCn1ccnc1)Nc1ccc(Cl)cc1Cl | -24.9% | – |
| O=C(CN1C(=O)NC2(CCCC2)C1=O)NCC1CCCO1 (configuration not stated) | 10.6% | – |
| O=C(Cc1ccc(F)cc1)N/N=C/c1ccc2c(c1)OCO2 | 94.1% | – |
| COc1ccc(CCNc2cc(C)nc3c(-c4ccc(Cl)cc4)c(C)nn23)cc1OC | – | 10.4 µM (active) |
| Cc1cc(C)c2c(Cn3ccnc3)cc(=O)oc2c1 | -21% | – |
| COc1cc2c(cc1OC)C(c1cccc([N+](=O)[O-])c1)=NCC2 | 77.5% | – |
| O=C(O)c1ccc(NC(=O)c2ccc(COc3ccc(Cl)cc3)o2)cc1 | -3.61% | – |
| COc1ccc(Cl)cc1NS(=O)(=O)c1cccc(C(=O)NCC2CCCO2)c1 (configuration not stated) | 0.0416% | – |

| SMILES | activity change, negative = inhibition | Potency |
| --- | --- | --- |
| O=C(CN1C(=O)S/C(=C\c2ccccc2Cl)C1=O)NC1C=CS(=O)(=O)C1 (configuration not stated) | 3.43% | – |
| O=C(NCCS(=O)(=O)NCc1ccc(F)cc1)c1ccccc1 | 0.0784% | – |
| CCCn1c2ccccc2c2cnn(CC(=O)NCCCN3CCCCC3CC)c(=O)c21 (configuration not stated) | 9.2% | – |
| COc1ccccc1NC(=S)N1CCN(C(c2ccccc2)c2ccccc2)CC1 | 26.1% | – |
| COc1cc(C(=O)Nc2ncccc2C)ccc1OCC(=O)N1CCOCC1 | -9.13% | – |
| CC(=O)N1CCc2c(sc(NC(=O)CCS(=O)(=O)c3ccc(C)cc3)c2C(N)=O)C1 | -29.3% | – |
| O=[N+]([O-])c1ccc(N2CCN(CC(O)COc3ccccc3)CC2)cc1 (configuration not stated) | 17.6% | – |
| O=C(/C=C/Nc1ccc(S(=O)(=O)Nc2cnc3ccccc3n2)cc1)c1cccnc1 | 17.8% | – |
| C/C=C/c1ccc(OCCCCN2CCC(C)CC2)c(OC)c1 | – | 5.22 µM (active) |
| Oc1cccc(C2c3[nH]c4ccccc4c3CCN2Cc2cnn(-c3ccccc3)c2)c1 (configuration not stated) | 2.75% | – |
| Cc1ccc(NS(=O)(=O)c2cn(C)c(=O)n(C)c2=O)c(C)c1 | -6.8% | – |
| Cc1ccccc1N1CCN(C2CCCN(C(=O)c3cn4c(C)cccc4n3)C2)CC1 (configuration not stated) | 20.5% | – |
| COCCNC(=O)c1ccc(N2CCC3(CC2)OCCO3)c([N+](=O)[O-])c1 | – | 14.7 µM (active) |
| CC(C)(C)OC(=O)NCCCCCC(=O)N/N=C/c1coc2ccccc2c1=O | 80.7% | – |
| CCS(=O)(=O)C1=NSC2=NC(=O)/C(=C\c3ccc(OS(=O)(=O)c4ccccc4)cc3)C(=N)N21 | -0.896% | – |
| COc1ccc(/C=N/NC(=O)C2CC2)c(OC)c1OC | 103% | – |
| CCOc1ccc2nc(N(CCN(C)C)C(=O)c3ccc4ccccc4c3)sc2c1 | -14.3% | – |
| COc1ccc(CN2CCCC(C(=O)c3ccc(Cl)cc3)C2)cc1Cn1cncn1 (configuration not stated) | – | 10.4 µM (active) |
| Cn1c(=O)c2c(ncn2CC(COCc2ccccc2Cl)OCc2ccccc2Cl)n(C)c1=O (configuration not stated) | – | 9.28 µM (active) |
| COc1ccc(Cl)cc1C(=O)NCc1cn(C)nc1C | 24.3% | – |
| CCc1nnc(NC(=O)c2c(O)c3c([nH]c2=O)CCCC3)s1 | 60.9% | – |
| C/C=C/c1ccc(OCC(=O)OCC(=O)Nc2c(C)nn(-c3ccccc3)c2C)c(OC)c1 | 9.93% | – |
| O=C(O)/C=C\C(=O)Nc1ccc(OCc2ccccc2)cc1 | – | 4.15 µM (active) |
| Cc1cccc(C2=N/C(=C/c3cccs3)C(=O)O2)c1 | -19.3% | – |
